In PubChem BioAssay (EPA / NIEHS):
“And” between values parts separate entries of the source, which are not always exact repeats. Equal entries are not always repeated. More than one record can exist for a structure, and the calls need not agree. The source made the active and inactive calls. Rule for the calls: active = hit-call score of the fitted dose curve at least 0.9, where 1 is the maximum; inactive = score below 0.9.

How the values were obtained:
[1] = BSK_KF3CT_SRB: Viability Assessment in the BioMAP Diversity Plus: KF3CT Assay (AID 2283069); conditions: primary human keratinocytes with fibroblasts;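 note: total protein by sulforhodamine B staining as a cytotoxicity measure; read 24 h after compound addition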
Method in brief: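 SRB read-out at 560 nm (0.1% stain, TCA-fixed cells) gauges overt cytotoxicity in a human skin keratinocyte–fibroblast co-culture 24 h post-dosing. Signal change was fitted bidirectionally relative to DMSO control.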

[2] = read-out: Interleukin-1 alpha (IL1a), IL1A (gene 3552); experiment: BSK_KF3CT_IL1a: BioMAP Diversity Plus: KF3CT Assay for Interleukin-1 alpha (IL1a) Biomarker Activity (AID 2283070); conditions: primary human keratinocytes with fibroblasts; actives raise or lower the signal
Method in brief: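 Primary skin co-culture (keratinocytes, foreskin fibroblasts), 24 h exposure; ELISA for IL-1a; bidirectional curve fit vs DMSO.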

[3] = read-out: TIMP metallopeptidase inhibitor 2 (TIMP2), TIMP2 (gene 7077); experiment: BSK_KF3CT_TIMP2: BioMAP Diversity Plus: KF3CT Assay for TIMP metallopeptidase inhibitor 2 (TIMP2) Biomarker Activity (AID 2283071); conditions: primary human keratinocytes with fibroblasts; actives raise or lower the signal
Method in brief: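 Chemicals were dosed onto human skin primary co-cultures of keratinocytes and foreskin fibroblasts, and TIMP-2 was measured by ELISA after 24 hours. Activity in either direction was fitted relative to DMSO.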

[4] = read-out: Transforming growth factor beta 1 (TGFb1), TGFB1 (gene 7040); experiment: BSK_KF3CT_TGFb1: BioMAP Diversity Plus: KF3CT Assay for Transforming growth factor beta 1 (TGFb1) Biomarker Activity (AID 2283072); conditions: primary human keratinocytes with fibroblasts; actives raise or lower the signal
Method in brief: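 KF3CT co-culture (keratinocytes + fibroblasts), 24 h exposure → TGF-b1 ELISA → bidirectional fit, DMSO = baseline. Parallel SRB total-protein staining (0.1% SRB, 10% TCA fixation, 560 nm) for cytotoxicity.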

[5] = read-out: C-C motif chemokine 2 (Homo sapiens) (UniProt P13500); experiment: BSK_KF3CT_MCP1: BioMAP Diversity Plus: KF3CT Assay for Monocyte Chemoattractant Protein 1 (MCP1/CCL2) Biomarker Activity (AID 2283073); conditions: primary human keratinocytes with fibroblasts; actives raise or lower the signal
Method in brief: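 Human keratinocyte plus foreskin fibroblast primary co-culture exposed to chemical for 24 h. MCP-1 levels measured by ELISA. Bidirectional curve fitting relative to DMSO negative control as baseline.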

[6] = read-out: Matrix Metallopeptidase 9 (MMP9), MMP9 (gene 4318); experiment: BSK_KF3CT_MMP9: BioMAP Diversity Plus: KF3CT Assay for Matrix Metallopeptidase 9 (MMP9) Biomarker Activity (AID 2283074); conditions: primary human keratinocytes with fibroblasts; actives raise or lower the signal;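 for AC50: MMP9 protein level quantified by ELISA in the co-culture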
Method in brief: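 ELISA read-out of MMP-9 at 24 h post-dosing in a co-culture of human skin keratinocytes and foreskin fibroblasts. Gain or loss of signal was fitted in both directions against DMSO.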

[7] = read-out: urokinase plasminogen activator (uPA), PLAU (gene 5328); experiment: BSK_KF3CT_uPA: BioMAP Diversity Plus: KF3CT Assay for urokinase plasminogen activator (uPA) Biomarker Activity (AID 2283075); conditions: primary human keratinocytes with fibroblasts; actives raise or lower the signal
Method in brief: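 Skin co-culture (keratinocytes + foreskin fibroblasts), human primary; 24 h post-dose; uPA by ELISA; gain/loss fit vs DMSO baseline.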

[8] = read-out: CD40, CD40 (gene 958); experiment: BSK_LPS_CD40: BioMAP Diversity Plus: LPS Assay for CD40 Biomarker Activity (AID 2283076); conditions: primary human HUVEC with PBMC; actives raise or lower the signal
Method in brief: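 Primary human umbilical vein endothelial cells co-cultured with peripheral blood mononuclear cells, LPS-stimulated, were dosed with chemical and read 24 h later. CD40 levels were measured by ELISA and fitted bidirectionally against DMSO as negative control and baseline.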

[9] = read-out: E-selectin (Homo sapiens) (UniProt P16581); experiment: BSK_LPS_Eselectin: BioMAP Diversity Plus: LPS Assay for Eselectin Biomarker Activity (AID 2283077); conditions: primary human HUVEC with PBMC; actives raise or lower the signal
Method in brief: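 Human umbilical vein endothelial cells co-cultured with peripheral blood mononuclear cells under LPS stimulation; E-selectin measured by ELISA 24 h after chemical dosing. Activity fitted bidirectionally against DMSO as negative control and baseline.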

[10] = read-out: Interleukin-8 (IL8), CXCL8 (gene 3576); experiment: BSK_LPS_IL8: BioMAP Diversity Plus: LPS Assay for Interleukin-8 (IL8) Biomarker Activity (AID 2283078); conditions: primary human HUVEC with PBMC; actives raise or lower the signal
Method in brief: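 Human umbilical vein endothelial cells co-cultured with PBMC were stimulated with LPS; IL-8 levels were measured by ELISA 24 h after chemical dosing. Activity was fitted bidirectionally against DMSO as negative control and baseline.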

[11] = BSK_LPS_SRB: Viability Assessment in the BioMAP Diversity Plus: LPS Assay (AID 2283079); conditions: primary human HUVEC with PBMC;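 note: total protein by sulforhodamine B absorbance as a cytotoxicity measure; measured one day after compound addition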
Method in brief: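 Human umbilical vein endothelial cells co-cultured with PBMC (LPS system) were dosed for 24 h. Total protein was stained with 0.1% sulforhodamine B after 10% TCA fixation, read at 560 nm, and fitted bidirectionally against DMSO baseline.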

[12] = read-out: Interleukin-1 alpha (IL1a), IL1A (gene 3552); experiment: BSK_LPS_IL1a: BioMAP Diversity Plus: LPS Assay for Interleukin-1 alpha (IL1a) Biomarker Activity (AID 2283080); conditions: primary human HUVEC with PBMC; actives raise or lower the signal
Method in brief: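 Human umbilical vein endothelial cells co-cultured with peripheral blood mononuclear cells were LPS-stimulated and exposed to test chemicals for 24 h. IL-1 alpha was quantified by ELISA, with bidirectional curve fitting against DMSO as the negative control and baseline.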

[13] = read-out: Monocyte Chemoattractant Protein-1 (MCP1), CCL2 (gene 6347); experiment: BSK_LPS_MCP1: BioMAP Diversity Plus: LPS Assay for Monocyte Chemoattractant Protein-1 (MCP1) Biomarker Activity (AID 2283081); conditions: primary human HUVEC with PBMC; actives raise or lower the signal;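 for AC50: secreted MCP-1 protein quantified by ELISA in culture supernatant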
Method in brief: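 HUVEC plus PBMC co-culture (human primary cells, LPS system) exposed to test chemical for 24 h; MCP-1 measured by ELISA. Bidirectional curve fitting against DMSO baseline; parallel SRB total-protein staining flags overt cytotoxicity.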

[14] = BSK_LPS_PGE2: BioMAP Diversity Plus: LPS Assay for Prostaglandin E2 (PGE2) Biomarker Activity (AID 2283082); conditions: primary human HUVEC with PBMC; actives raise or lower the signal;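 for AC50: secreted prostaglandin E2 measured by ELISA in LPS-stimulated co-culture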
Method in brief: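 Compounds were added to the LPS co-culture of endothelium and PBMC, and PGE2 was measured by ELISA after 24 h. Responses in either direction were fitted with DMSO as baseline.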

[15] = read-out: Macrophage colony-stimulating factor (MCSF), CSF1 (gene 1435); experiment: BSK_LPS_MCSF: BioMAP Diversity Plus: LPS Assay for Macrophage colony-stimulating factor (MCSF) Biomarker Activity (AID 2283083); conditions: primary human HUVEC with PBMC; actives raise or lower the signal
Method in brief: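 Human umbilical vein endothelial cells co-cultured with peripheral blood mononuclear cells were exposed to compound for 24 h. M-CSF levels were measured by ELISA, and bidirectional curve fitting used DMSO as the negative control and baseline.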

[16] = read-out: Tissue Factor, F3 (gene 2152); experiment: BSK_LPS_TissueFactor: BioMAP Diversity Plus: LPS Assay for Tissue Factor Biomarker Activity (AID 2283084); conditions: primary human HUVEC with PBMC; actives raise or lower the signal
Method in brief: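 Human umbilical vein endothelial cells co-cultured with peripheral blood mononuclear cells were dosed and stimulated with LPS. Cell-surface CD142 was quantified by ELISA at 24 h. Activity was fitted bidirectionally against DMSO baseline.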

[17] = read-out: Tumor necrosis factor (Homo sapiens) (UniProt P01375); experiment: BSK_LPS_TNFa: BioMAP Diversity Plus: LPS Assay for Tumour Necrosis Factor alpha (TNFa) Biomarker Activity (AID 2283085); conditions: primary human HUVEC with PBMC; actives raise or lower the signal;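 for AC50: TNFa protein level quantified by ELISA in the co-culture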
Method in brief: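 Cells (umbilical vein endothelium plus peripheral blood mononuclear cells) were dosed with chemical, incubated 24 h, then TNFa was quantified by ELISA; values derive from bidirectional fitting with DMSO as baseline.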

[18] = read-out: Vascular cell adhesion molecule 1 (VCAM1), VCAM1 (gene 7412); experiment: BSK_LPS_VCAM1: BioMAP Diversity Plus: LPS Assay for Vascular cell adhesion molecule 1 (VCAM1) Biomarker Activity (AID 2283086); conditions: primary human HUVEC with PBMC; actives raise or lower the signal
Method in brief: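 Cells are dosed in an LPS-stimulated endothelial/mononuclear co-culture and, after 24 h, VCAM-1 is quantified by ELISA. Activity in either direction is fitted relative to the DMSO negative control.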

[19] = read-out: CD38, CD38 (gene 952); experiment: BSK_SAg_CD38: BioMAP Diversity Plus: SAg Assay for CD38 Biomarker Activity (AID 2283087); conditions: primary human HUVEC with PBMC; actives raise or lower the signal
Method in brief: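 CD38 quantified by ELISA (fluorescence) in a superantigen-activated endothelial cell–PBMC co-culture at 24 h post-dose. Activity fitted in both directions relative to DMSO; parallel SRB and Alamar Blue cytotoxicity read-outs.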

[20] = read-out: CD40, CD40 (gene 958); experiment: BSK_SAg_CD40: BioMAP Diversity Plus: SAg Assay for CD40 Biomarker Activity (AID 2283088); conditions: primary human HUVEC with PBMC; actives raise or lower the signal
Method in brief: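 Human umbilical vein endothelial cells co-cultured with PBMC; CD40 levels measured by ELISA with fluorescence read-out 24 h after chemical dosing. Gain or loss of signal fitted bidirectionally against DMSO baseline.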

Measured: AC50

Sequence of Tumor necrosis factor (Homo sapiens) (P01375 whole entry, looked up): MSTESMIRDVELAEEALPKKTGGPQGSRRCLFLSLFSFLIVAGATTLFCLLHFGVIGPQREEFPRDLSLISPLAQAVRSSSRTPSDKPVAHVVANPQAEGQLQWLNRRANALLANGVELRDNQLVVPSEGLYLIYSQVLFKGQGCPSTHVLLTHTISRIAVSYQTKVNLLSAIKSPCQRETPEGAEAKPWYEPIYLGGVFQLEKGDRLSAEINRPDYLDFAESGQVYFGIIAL
Sequence of E-selectin (Homo sapiens) (P16581 whole entry, looked up): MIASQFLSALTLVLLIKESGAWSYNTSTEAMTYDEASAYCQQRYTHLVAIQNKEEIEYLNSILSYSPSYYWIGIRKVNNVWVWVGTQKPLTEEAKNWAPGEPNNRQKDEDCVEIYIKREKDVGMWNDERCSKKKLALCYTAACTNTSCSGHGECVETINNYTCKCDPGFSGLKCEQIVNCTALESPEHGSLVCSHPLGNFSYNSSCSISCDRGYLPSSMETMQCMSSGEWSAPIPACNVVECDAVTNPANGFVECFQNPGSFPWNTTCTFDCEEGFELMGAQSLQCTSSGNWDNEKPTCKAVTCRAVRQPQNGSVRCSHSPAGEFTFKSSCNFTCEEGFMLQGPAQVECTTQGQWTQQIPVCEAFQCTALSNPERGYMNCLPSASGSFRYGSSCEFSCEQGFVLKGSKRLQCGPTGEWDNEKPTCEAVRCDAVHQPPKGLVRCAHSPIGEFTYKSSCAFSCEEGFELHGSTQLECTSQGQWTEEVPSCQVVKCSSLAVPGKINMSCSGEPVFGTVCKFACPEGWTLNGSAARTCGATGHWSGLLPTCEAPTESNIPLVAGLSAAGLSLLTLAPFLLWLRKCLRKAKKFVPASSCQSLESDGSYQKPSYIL

ClC1(Cl)C2(Cl)C3(Cl)C4(Cl)C(Cl)(Cl)C5(Cl)C3(Cl)C1(Cl)C5(Cl)C24Cl (configuration not stated)
inactive: [1] | [2] | [3] | [4] | [5] | [6] | [7] | [8] | [9] | [10] | [11] | [12] | [13] | [15] | [16] | [18] | [19]
active: [14] 0.148 µM | [17] 149 nM

O=C(O)C(F)(F)C(F)(F)C(F)(F)C(F)(F)C(F)(F)C(F)(F)C(F)(F)C(F)(F)C(F)(F)C(F)(F)F
inactive: [8] | [9] | [10] | [11] | [12] | [13] | [15] | [16] | [18] | [19]
active: [1] 9.99 µM and 5.01 µM and 5.38 µM | [2] 10.8 µM and 3.41 µM and 5.06 µM | [3] 9.27 µM and 6.15 µM and 6.13 µM | [4] 5.59 µM | [5] 7.51 µM and 4.5 µM and 4.55 µM | [6] 6.03 µM and 3.85 µM and 4.19 µM | [7] 9.7 µM and 5.47 µM and 5.16 µM | [8] 29.5 µM | [10] 33.8 µM and 2.03 µM | [11] 34.8 µM | [12] 29.6 µM | [13] 30.2 µM | [15] 31.4 µM | [16] 30.2 µM | [17] 31.4 µM and 4.39 µM and 4.42 µM | [18] 29.6 µM | [19] 37.4 µM

COP(=S)(OC)Oc1ccc(S(=O)(=O)N(C)C)cc1
active: [12] 0.0677 µM
inactive: [1] | [2] | [3] | [4] | [5] | [6] | [7] | [8] | [9] | [10] | [11] | [13] | [15] | [16] | [17] | [18] | [19]

Oc1c(I)cc(I)cc1I
inactive: [1] | [5] | [10] | [12] | [13] | [14] | [16] | [17]
active: [2] 27.7 µM | [3] 17 µM | [4] 7.06 µM | [6] 5.35 µM | [7] 31.2 µM | [8] 14.2 µM | [9] 27.6 µM | [11] 20 µM | [15] 31.1 µM | [18] 14.3 µM | [19] 25.4 µM | [20] 25.3 µM

CC(C)CCCCCCOC(=O)c1ccccc1C(=O)OCCCCCCC(C)C
active: [2] 1.58 µM
inactive: [1] | [3] | [4] | [5] | [6] | [7] | [8] | [9] | [10] | [11] | [12] | [13] | [14] | [15] | [16] | [17] | [18] | [19]

ClC1=C(Cl)[C@]2(Cl)[C@H]3[C@H]([C@H]4C=C[C@H]3C4)[C@@]1(Cl)C2(Cl)Cl
inactive: [1] | [2] | [3] | [5] | [6] | [7] | [8] | [9] | [12] | [13] | [15] | [16] | [18]
active: [4] 2.86 µM | [10] 160 nM | [11] 5.73 µM | [14] 0.142 µM | [17] 296 nM | [19] 4.55 µM | [20] 4.46 µM

CCOC(=O)/C=C(C)/C=C/C[C@@H](C)CCCC(C)C
active: [1] 33.8 µM | [2] 26.3 µM | [3] 27 µM | [4] 13.5 µM | [5] 7.27 µM | [6] 30.2 µM | [7] 31.2 µM | [8] 20 µM | [9] 34.8 µM | [10] 32700 nM | [11] 38.7 µM | [12] 33.3 µM | [13] 30.7 µM | [14] 10.1 µM | [15] 15.5 µM | [16] 29.2 µM | [17] 33200 nM | [18] 25.7 µM | [19] 30.7 µM

CCC(=O)C(CC(C)N(C)C)(c1ccccc1)c1ccccc1 (configuration not stated)
inactive: [1] | [2] | [3] | [4] | [5] | [6] | [7] | [8] | [9] | [10] | [11] | [12] | [13] | [14] | [15] | [16] | [17] | [18] | [19] | [20]
